# Measured values: PubChem BioAssay AID1259422 (The Scripps Research Institute Molecular Screening Center, 2018)
# About 9,300 (1.5%) of roughly 640,000 compounds were called active. Rule as the data show it: active = inhibition above about 32%; inactive = the rest. The list comes from a sample in which actives are over-represented; it also holds similar structures and randomly drawn compounds.
# Experiment: TEAD-YAP interaction inhibition, primary screen, TEAD-YAP interaction inhibitor project, luminescence, HEK-TIYL cells (AID 1259422);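 also: 0% = median of test compound wells and 100% = reference inhibitor wells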
# Details: TEAD-Gal4/YAP UAS-luciferase luminescence, at 9.12 µM, active compounds read high
row,Compound,inhibition
1,CCOC(=O)c1ccc(NC(=O)c2ccc(S(=O)(=O)N3CCN(C(=O)OCC)CC3)cc2)cc1,-0.65% (inactive)
2,COc1ccc(NC(=O)C2C3C=CC4(O3)C2C(=O)N(CCC(C)C)C4C(=O)NC2CCCCC2)cc1 (stereo not drawn),6.81% (inactive)
3,CCOc1ccc(NCCC(=O)c2ccc3c(c2)OCO3)cc1,6.84% (inactive)
4,c1c2c(cc3sc(N4CCCCC4)nc13)OCCO2,80.9% (active)
5,CCC(=O)Nc1ccc(-c2nc3ccccc3o2)cc1,3.84% (inactive)
6,COc1ccc(-n2ncc3c(Nc4ccc(F)c(Cl)c4)ncnc32)cc1,13.3% (inactive)
7,Oc1ccc(/C=N/Nc2ccccc2Cl)c(O)c1O,-1.62% (inactive)
8,Oc1ccc(CCNc2nc(Nc3ccc(N4CCOCC4)cc3)nc3c2ncn3-c2ccccc2)cc1,9.04% (inactive)
9,c1ccc(N2CCN(N=C3c4ccccc4-c4ccccc43)CC2)nc1,-13.3% (inactive)
10,CCC(Oc1ccccc1)C(=O)NC(C)C (stereo not drawn),12.4% (inactive)
11,Cc1[nH]n(-c2ccc([N+](=O)[O-])cc2)c(=O)c1C=NCCN1CCN(C(=O)/C=C/c2ccccc2)CC1,13.1% (inactive)
12,CCOC(=O)c1ccccc1Nc1nc(-c2ccc(OC)cc2)no1,8.95% (inactive)
13,Cn1c2c(c(=O)n(C)c1=O)C(c1ccc(F)cc1)C1=C(COC1=O)N2 (stereo not drawn),13.2% (inactive)
14,CCCCC(=O)NC(c1ccco1)c1ccc2cccnc2c1O (stereo not drawn),26.7% (inactive)
15,CN1CCN(c2ccc(-c3cc(Nc4ccc(N5CCOCC5)cc4)nc(N)n3)cc2)CC1,64.9% (active)
16,Cc1cc(/C=C2/NC(=O)NC2=O)c(C)n1-c1ccc2ccccc2c1,7.98% (inactive)
17,c1ccc(-n2ncc3c(N4CCCC4)ncnc32)cc1,37.8% (active)
18,Cc1cccc(C(=O)Nc2ncc3c(n2)CC(C)(C)CC3=O)c1,-0.47% (inactive)
19,O=C(Nc1ccc2c3c(cccc13)CC2)c1cc([N+](=O)[O-])ccc1Br,59.8% (active)
20,CC(C)C(=O)NCC1CCC2(CCN(Cc3nc(-c4ccccc4)cs3)CC2)O1 (stereo not drawn),96.7% (active)

row,Compound,inhibition
1,O=C(c1cccc2nc3ccccc3nc12)N1CCCCCC1,-1.97% (inactive)
2,Cc1ccc(-c2c(NCCCc3ccccc3)c(=O)c2=O)cc1,-2.15% (inactive)
3,O=c1oc2ccccc2cc1-c1nnc(Nc2cccc3ccccc23)s1,-25.6% (inactive)
4,O=C(Nc1ccc(Oc2ccccc2)cc1)c1ccc2c(=O)n(CCc3ccccc3)c(=S)[nH]c2c1,4.57% (inactive)
5,CC1=C(C#N)C(c2ccc3c(c2)OCO3)C2=C(CC(C)(C)CC2=O)N1 (stereo not drawn),10.8% (inactive)
6,Nc1c(Cl)cc(N2C(=O)c3cccc([N+](=O)[O-])c3C2=O)cc1Br,-3.28% (inactive)
7,COc1ccc(Cn2c(NCCO)nc3c2c(=O)n(C)c(=O)n3C)cc1,40.8% (active)
8,S=c1[nH]nc(N2CCOCC2)n1Cc1ccccc1,2.61% (inactive)
9,COc1ccc(-c2cccc(C(=O)Nc3ccc(Oc4ccccc4)cc3)n2)cn1,-3.01% (inactive)
10,CCSCCOC(=O)C1=C(C)NC2=C(C(=O)CC(c3ccccc3)C2)C1c1ccccc1 (stereo not drawn),7.09% (inactive)
11,CCOC(=O)c1ccccc1NC(=O)/C=C/c1ccc(OC)cc1,4.72% (inactive)
12,O=C(CCCn1c(=S)[nH]c2ccccc2c1=O)Nc1ccc(F)c(Cl)c1,-21.7% (inactive)
13,COC(=O)c1ccc(CSc2cc(N3CCN(c4ccccc4F)CC3)ncn2)o1,-17.6% (inactive)
14,COc1cccc(/C=N/NC(=O)c2cc(O)cc(O)c2)c1O,20.7% (inactive)
15,COc1ccc(C(=O)C[n+]2ccc(N)c(C)c2C)cc1,33% (active)
16,C=CCn1c(=S)[nH]c2sc(-c3ccccc3)cc2c1=O,-58.7% (inactive)
17,CCOC(=O)CSC1=C(C#N)C(c2ccccc2)CC(=O)N1 (stereo not drawn),53.9% (active)
18,CC(=O)Oc1ccc(N(C(C)=O)S(=O)(=O)c2c(C)cc(C)cc2C)cc1,-4.17% (inactive)
19,COc1ccc2ncc(S(=O)(=O)c3ccc(C)cc3)c(N3CCOCC3)c2c1,-1.64% (inactive)
20,Cc1cc(C(=O)N2CCN(c3cccc(Cl)c3)CC2)ccc1[N+](=O)[O-],3.11% (inactive)

row,Compound,inhibition
1,O=C(NC1CCN(Cc2ccccc2)CC1)c1ccc(-c2ccccc2)s1,-22.3% (inactive)
2,c1nc(Nc2ccc(N3CCOCC3)cc2)cc(N2CCOCC2)n1,2.49% (inactive)
3,Cc1cccc(C2c3[nH]c4ccccc4c3CCN2C(=O)Cn2nc(C)nc2C)n1 (stereo not drawn),-0.52% (inactive)
4,COC(=O)N1CCC(C(=O)N(C)C(c2ccc(F)cc2)c2ccccn2)CC1 (stereo not drawn),11.1% (inactive)
5,Cc1ccc(NC(=O)CN2CCN(c3cccc(Cl)c3)CC2)cc1,5.46% (inactive)
6,CCc1ccccc1-n1c(SCC(=O)Nc2nc(C)cs2)nnc1-c1cccnc1,56.8% (active)
7,Cc1ccc(Nc2nc(N/N=C/c3ccccc3O)nc(N3CCOCC3)n2)cc1Cl,-11% (inactive)
8,C=CCn1c(SCCC(=O)NCCc2ccccc2)nc2scc(-c3ccco3)c2c1=O,-10.1% (inactive)
9,C=CCn1c(NCCCN(C)C)cc(=O)n(C)c1=O,1.12% (inactive)
10,CCN1/C(=C/c2ccc3cc(C)ccc3[n+]2CC)Sc2ccc(OC)cc21,83.3% (active)
11,CCN1CCN(C2=C(Cl)C(=O)N(c3cccc(C(=O)OC)c3)C2=O)CC1,23.4% (inactive)
12,COc1ccc(C(=O)N=c2sc3cc4c(cc3n2C)OCCO4)cc1OC,-1.41% (inactive)
13,CCOc1cccc(/C=N/NC(=O)c2ccc(C)nc2)c1O,18.1% (inactive)
14,Cc1ccc(C2=Nc3ccccc3N=C(c3ccc(C(C)(C)C)cc3)C2)c(O)c1,38.6% (active)
15,O=C1Cc2cc(Nc3cc(Nc4ccccn4)c(C(F)(F)F)cn3)ccc2N1,22.7% (inactive)
16,CCN1CCN(C(=O)c2ccc(OC)cc2OC)CC1,2.8% (inactive)
17,CC(=O)O[C@@H]1C[C@H](c2ccc(F)cc2)N(C)C1=O,3.54% (inactive)
18,Cn1cc(S(=O)(=O)N2CCCC2)cc1C(=O)N1CCC(Cc2ccccc2)CC1,-7.23% (inactive)
